Experiment [1] can be described thus: small molecules captured by biotinylated probe aFSTL3 – biochemical, small-molecule microarray, fluorescence 635/667, stem cell growth factor project, primary screen (AID 1064).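 Note: measures binding of the biotinylated anti-FSTL3 antibody to printed compounds.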 The note with it: higher = more signal.
Experiment [2] is described as follows: binders from COS7 lysate, DM2A8 probe, primary screen, torsin A project, cell lysate, small-molecule microarray, fluorescence 635/667 (AID 1065). The settings on record: higher = more signal, COS7 lysate expressing mutant human TOR1A.
A short description of experiment [3]: small molecules captured by biotinylated probe aFGF2 – biochemical, small-molecule microarray, fluorescence 635/667, stem cell growth factor project, primary screen (AID 1067).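 Note: measures binding of biotinylated aFGF2 protein to printed compounds on slides; z-score merges feature fluorescence and signal-to-noise across triplicate slides.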 The note with it: higher = more signal.
Experiment [4] is described as follows: small molecules captured by biotinylated probe aFGF10 – biochemical, small-molecule microarray, fluorescence 635/667, stem cell growth factor project, primary screen (AID 1071).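 Note: score merges 667 nm spot intensity and signal to noise from triplicate slides.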 The settings on record: higher = more signal.
In experiment [5] the target is Neurogenic locus notch homolog protein 2 (Homo sapiens) (UniProt Q04721). Kind of experiment: small molecules binding Notch2 protein – biochemical, small-molecule microarray, 635 nm fluorescence, stem cell growth factors, primary screen (AID 1073). The settings on record: higher = more signal.
The target of experiment [6] is Pro-neuregulin-1, membrane-bound isoform (Homo sapiens) (UniProt Q02297). Briefly: small molecules binding neuregulin-1 protein – biochemical, small-molecule microarray, fluorescence 635/667, psychiatric disease protein project, primary screen (AID 1075).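 Note: score combines 667 nm spot fluorescence with signal to noise.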 The settings on record: NRG1 binding, 635 nm fluorescence, higher = more signal.
The subject of experiment [7] is Neuregulin-1 EGF-like domain. Kind of experiment: small molecules binding NRG1 EGF domain – biochemical, small-molecule microarray, 635 nm fluorescence, primary screen (AID 1081).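 Note: binding of the protein to compounds printed on small-molecule microarray slides.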 The settings on record: higher = more signal.
The nature of experiment [8]: FRG1 expression reporter modulators in myotubes – cell-based, C2C12 myotubes, firefly/Renilla luciferase, luminescence, FRG1 inhibition for FSHD, primary screen (AID 1084). The note with it: FRG1 promoter luciferase, higher = more signal, called active from +8 up or from −8 down.
The nature of experiment [9]: small molecules captured by biotinylated probe aFST – biochemical, small-molecule microarray, fluorescence 635/667, stem cell growth factor project, primary screen (AID 1086).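 Note: score merges 667 nm fluorescence with signal-to-noise of each printed compound spot.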 The note with it: higher = more signal.
Experiment [10] in a line: binders of probe aHhip on microarray, primary screen, stem cell growth factor project, biochemical, small-molecule microarray, fluorescence 635/667 (AID 1087).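 Note: score merges spot fluorescence at 667nm with spot signal to noise ratio.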 The note with it: higher = more signal.
The subject of experiment [11] is PRMT1 (protein arginine N-methyltransferase 1). Kind of experiment: small molecules binding arginine methyltransferase PRMT1 – biochemical, small-molecule microarray, 635 nm fluorescence, primary screen (AID 1088).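 Note: binding of Prmt1 protein to compounds spotted on small-molecule microarray slides.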 The note with it: higher = more signal.
The nature of experiment [12]: growth effects on S. cerevisiae YJM789 – YJM789 clinical isolate, OD600, 24 h, basal, primary screen (AID 1089).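 Note: growth of clinical yeast isolate S. cerevisiae YJM 789 seeded 1000 cells per well; test concentration not given here.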 The note with it: higher = more signal, called active from +8 up or from −8 down.
The nature of experiment [13]: S. pombe growth modifiers, basal conditions – strain 972, OD600, 24 h, no modulator, primary screen (AID 1090).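 Note: basal condition with compound alone and no growth modifier present; test concentration not given here.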 The note with it: S. pombe 972 growth, higher = more signal, called active from +8 up or from −8 down.
A short description of experiment [14]: budding yeast growth modifiers under rapamycin – strain BY4716, OD600, 96 h, primary screen (AID 1091). Note: test concentration not given here. The settings on record: S. cerevisiae BY4716 + rapamycin, higher = more signal, called active from +8 up or from −8 down.
The target of experiment [15] is Torsin-1A-interacting protein 2 (Homo sapiens) (UniProt Q8NFQ8). Kind of experiment: small molecules binding lysate-expressed LULL1 – cell lysate, human LULL1 lysate, 635/667 nm fluorescence, primary screen (AID 1092).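 Note: score merges per-feature 667 nm fluorescence with signal-to-noise.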 The settings on record: small-molecule microarray, hLULL1 lysate binding, 635 nm fluorescence; higher = more signal.
Experiment [16] in a line: optical density change of DRC41 E. coli – strain DRC41, OD650, 24 h, E. coli filamentation project, primary screen (AID 1093).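 Note: MC1000 strain lacking acrAB efflux and sulA so SOS filamentation is blocked; test concentration not given here.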 The note with it: E. coli DRC41 growth, higher = more signal, called active from +8 up or from −8 down.
A short description of experiment [17]: probe aLefty2 binding to arrayed compounds – biochemical, biotinylated probe, 635/667 nm fluorescence, primary screen (AID 1094).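 Note: score merges spot fluorescence near 667 nm with spot signal-to-noise ratio.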 The settings on record: small-molecule microarray, higher = more signal.
Experiment [18] relates to Noggin (protein binding on small-molecule microarray). Briefly: small molecules binding Noggin protein – biochemical, 635/667 nm fluorescence, primary screen (AID 1095).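 Note: score merges 667 nm feature fluorescence with signal to noise over triplicate slides.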 The settings on record: 635 nm fluorescence, higher = more signal.
Experiment [19] deals with Neurogenic locus notch homolog protein 3 (Homo sapiens) (UniProt Q9UM47). Kind of experiment: small molecules binding NOTCH3 protein – biochemical, 635/667 nm fluorescence, primary screen (AID 1096). The note with it: small-molecule microarray, 635 nm fluorescence, higher = more signal.
The nature of experiment [20]: probe aEGFR binding to arrayed compounds – biochemical, biotinylated probe, 635/667 nm fluorescence, primary screen (AID 1097).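 Note: probe is a biotinylated anti-EGFR antibody binding compounds printed on slides; score combines fluorescence near 667 nm and signal to noise of each spot.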 The note with it: small-molecule microarray, higher = more signal.

Active and inactive are the calls of the source.

Chain of Neurogenic locus notch homolog protein 3 (Homo sapiens) (Q9UM47 whole entry, looked up): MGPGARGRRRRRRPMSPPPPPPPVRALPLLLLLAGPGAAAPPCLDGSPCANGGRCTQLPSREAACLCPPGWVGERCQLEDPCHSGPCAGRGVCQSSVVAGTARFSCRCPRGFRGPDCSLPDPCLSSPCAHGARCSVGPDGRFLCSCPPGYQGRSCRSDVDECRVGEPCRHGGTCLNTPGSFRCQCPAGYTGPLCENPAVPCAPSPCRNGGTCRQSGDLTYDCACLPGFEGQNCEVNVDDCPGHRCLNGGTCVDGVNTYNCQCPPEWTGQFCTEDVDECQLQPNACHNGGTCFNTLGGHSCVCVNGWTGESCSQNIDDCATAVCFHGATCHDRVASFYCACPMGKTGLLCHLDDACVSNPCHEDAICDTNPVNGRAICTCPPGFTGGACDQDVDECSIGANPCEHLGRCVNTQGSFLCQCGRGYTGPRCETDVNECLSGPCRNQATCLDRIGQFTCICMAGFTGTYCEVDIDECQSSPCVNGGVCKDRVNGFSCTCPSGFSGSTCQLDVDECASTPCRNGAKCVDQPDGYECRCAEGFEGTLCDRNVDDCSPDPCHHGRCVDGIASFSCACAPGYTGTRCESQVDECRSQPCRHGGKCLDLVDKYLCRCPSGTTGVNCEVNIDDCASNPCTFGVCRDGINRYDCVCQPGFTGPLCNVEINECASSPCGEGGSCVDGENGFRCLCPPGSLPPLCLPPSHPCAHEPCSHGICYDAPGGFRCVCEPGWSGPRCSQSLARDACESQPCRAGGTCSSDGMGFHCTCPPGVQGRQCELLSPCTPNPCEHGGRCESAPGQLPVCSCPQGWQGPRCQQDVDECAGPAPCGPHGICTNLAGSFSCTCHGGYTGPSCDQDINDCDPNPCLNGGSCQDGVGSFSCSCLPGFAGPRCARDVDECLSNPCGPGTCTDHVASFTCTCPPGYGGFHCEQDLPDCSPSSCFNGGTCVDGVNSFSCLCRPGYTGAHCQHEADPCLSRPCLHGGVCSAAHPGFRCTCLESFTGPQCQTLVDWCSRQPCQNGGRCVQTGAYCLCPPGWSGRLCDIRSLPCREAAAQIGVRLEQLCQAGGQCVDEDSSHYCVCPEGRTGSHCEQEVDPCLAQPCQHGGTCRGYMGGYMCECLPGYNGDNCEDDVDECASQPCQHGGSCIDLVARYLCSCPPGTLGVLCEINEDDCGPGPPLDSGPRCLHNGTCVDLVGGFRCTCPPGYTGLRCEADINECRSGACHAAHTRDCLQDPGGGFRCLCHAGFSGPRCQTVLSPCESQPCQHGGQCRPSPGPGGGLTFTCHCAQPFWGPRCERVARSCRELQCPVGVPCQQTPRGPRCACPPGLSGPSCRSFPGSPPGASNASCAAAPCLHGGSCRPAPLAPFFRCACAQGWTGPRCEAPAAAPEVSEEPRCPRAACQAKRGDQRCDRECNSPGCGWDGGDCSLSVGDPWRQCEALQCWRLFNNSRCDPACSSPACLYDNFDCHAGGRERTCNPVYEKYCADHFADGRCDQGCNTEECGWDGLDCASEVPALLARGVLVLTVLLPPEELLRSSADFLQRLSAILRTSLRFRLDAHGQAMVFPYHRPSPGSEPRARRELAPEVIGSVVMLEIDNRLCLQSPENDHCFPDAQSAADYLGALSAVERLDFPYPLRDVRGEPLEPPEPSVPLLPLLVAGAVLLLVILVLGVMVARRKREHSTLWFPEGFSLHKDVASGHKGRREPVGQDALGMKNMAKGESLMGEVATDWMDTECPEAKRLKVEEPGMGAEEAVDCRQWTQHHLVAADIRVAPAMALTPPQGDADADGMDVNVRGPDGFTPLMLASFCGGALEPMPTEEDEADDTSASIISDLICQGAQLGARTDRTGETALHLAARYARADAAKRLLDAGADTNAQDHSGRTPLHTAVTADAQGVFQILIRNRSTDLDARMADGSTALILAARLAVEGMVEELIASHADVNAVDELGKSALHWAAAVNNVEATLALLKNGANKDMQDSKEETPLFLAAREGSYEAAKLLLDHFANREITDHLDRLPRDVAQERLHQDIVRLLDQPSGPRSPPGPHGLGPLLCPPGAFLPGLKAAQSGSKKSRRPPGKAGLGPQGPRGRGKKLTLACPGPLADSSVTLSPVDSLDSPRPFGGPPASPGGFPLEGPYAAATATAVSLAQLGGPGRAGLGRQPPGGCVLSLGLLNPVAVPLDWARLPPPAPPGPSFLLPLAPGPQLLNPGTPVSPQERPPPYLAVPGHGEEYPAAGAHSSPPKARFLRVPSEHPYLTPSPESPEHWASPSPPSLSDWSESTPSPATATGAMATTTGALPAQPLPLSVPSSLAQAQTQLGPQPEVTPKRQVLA
Chain of Torsin-1A-interacting protein 2 (Homo sapiens) (Q8NFQ8 whole entry, looked up): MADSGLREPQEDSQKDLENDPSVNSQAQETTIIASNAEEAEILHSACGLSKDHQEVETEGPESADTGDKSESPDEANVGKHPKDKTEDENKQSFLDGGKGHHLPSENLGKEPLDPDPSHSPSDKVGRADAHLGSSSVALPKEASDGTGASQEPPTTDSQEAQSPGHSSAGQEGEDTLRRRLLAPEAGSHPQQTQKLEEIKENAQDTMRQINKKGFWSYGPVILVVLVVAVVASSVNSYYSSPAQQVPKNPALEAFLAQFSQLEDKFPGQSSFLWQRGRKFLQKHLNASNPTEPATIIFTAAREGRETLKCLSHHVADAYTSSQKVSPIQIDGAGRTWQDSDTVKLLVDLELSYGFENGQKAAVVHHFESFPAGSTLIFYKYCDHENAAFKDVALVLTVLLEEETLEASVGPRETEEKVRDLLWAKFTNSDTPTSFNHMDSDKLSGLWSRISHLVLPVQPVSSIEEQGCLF
Chain of Pro-neuregulin-1, membrane-bound isoform (Homo sapiens) (Q02297 whole entry, looked up, the tested form may be a part, canonical isoform): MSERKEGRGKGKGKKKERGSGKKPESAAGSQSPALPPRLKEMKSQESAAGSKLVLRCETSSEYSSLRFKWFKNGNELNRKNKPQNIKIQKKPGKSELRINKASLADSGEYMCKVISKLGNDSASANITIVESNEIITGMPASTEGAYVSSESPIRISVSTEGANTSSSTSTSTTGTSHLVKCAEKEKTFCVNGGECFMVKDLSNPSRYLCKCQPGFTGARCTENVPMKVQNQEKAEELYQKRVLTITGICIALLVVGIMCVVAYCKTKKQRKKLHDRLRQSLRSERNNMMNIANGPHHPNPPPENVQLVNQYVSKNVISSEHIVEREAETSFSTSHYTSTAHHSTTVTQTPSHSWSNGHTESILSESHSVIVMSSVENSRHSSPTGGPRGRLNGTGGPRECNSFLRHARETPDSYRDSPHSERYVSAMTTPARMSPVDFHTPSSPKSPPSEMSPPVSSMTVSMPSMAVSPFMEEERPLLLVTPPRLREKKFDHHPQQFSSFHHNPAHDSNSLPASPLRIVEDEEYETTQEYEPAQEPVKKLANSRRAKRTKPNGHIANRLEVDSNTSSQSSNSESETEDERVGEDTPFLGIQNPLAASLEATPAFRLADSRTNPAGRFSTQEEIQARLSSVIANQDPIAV

Take `CCOC(=O)[C@H](Cc1ccccc1)NC(=O)CCC1CC(OC(=O)NCCc2ccc(F)cc2)CC2(CCCC(COC(=O)NCc3ccccc3)O2)O1` (stereo not given in full): the composite z-score was -0.434 in experiment [1]; -0.0986 in experiment [2]; -0.0887 in experiment [3]; 0.854 in experiment [4]; 0.679 in [5]; 0.331 in experiment [6]. For the same compound, the composite z-score in experiment [7] was 0.903; in experiment [9], 0.0791; in experiment [10], -0.0994; in experiment [11], 1.56; in [15], 0.999; in [17], -0.0965. The figures for the composite z-score in experiment [18], in [19] and in experiment [20] were 0.644, 1.04 and -0.0146, respectively. In addition, the z-score in experiment [8] was 0.292 (inactive); in [12] it was -0.522 (inactive); in [13] it was 0.653 (inactive); in experiment [14] it was 0.6 (inactive); in experiment [16], 0.413 (inactive).
With `C[C@@H](c1ccccc1)N1C(=O)[C@H]2[C@H]3[C@H](O)[C@H](O)CC(=O)[C@H]3CC[C@H]2C1=O`, the composite z-score in experiment [1] was -0.483; in [2] it was 0.107; in experiment [3], -0.0878; in experiment [4] it was 0.443; in experiment [5], 0.896; in [6], 0.286. The composite z-score was 0.477 in experiment [7]; 0.0442 in experiment [9]; -0.0994 in experiment [10]; 0.157 in experiment [11]; 0.461 in [15]; -0.0483 in experiment [17]. Further, the composite z-score is 0.482 in experiment [18], 0.521 in [19] and -0.108 in experiment [20]. Moreover, the z-score in [8] is -0.12 (inactive); in experiment [12] it was -0.394 (inactive); in experiment [13], -0.197 (inactive); in experiment [14], 0.134 (inactive); in experiment [16], 0.541 (inactive).
As for `O=C1[C@H]2[C@H]3[C@H](O)[C@H](O)CC(=NOC[C@@H](O)COCc4ccco4)[C@H]3CC[C@H]2C(=O)N1C[C@@H]1CCCO1`, the composite z-score in [1] was -0.634; in [2], 1.03; in [3], -0.265; in experiment [4] it was 0.133; in experiment [5] it was 0.256; in [6], -0.285. For the same compound, the composite z-score in [7] is 1.15; in experiment [9], -0.181; in [10], -0.337; in [11], 0.629; in experiment [15], -0.884; in experiment [17], -0.138. In addition, the composite z-score in experiment [18] was determined as 0.759; in experiment [19], 0.28; in [20], 0.0872. The z-score in experiment [8] was 0.839 (inactive); in experiment [12], -0.193 (inactive); in experiment [13], 0.236 (inactive); in experiment [14], -0.318 (inactive); in experiment [16], 0.0018 (inactive).
For the compound `CCCNC(=O)OC[C@H]1O[C@H](CCON=C(C)CCN2CCCc3nc(C)c(C)cc32)C=C[C@@H]1Oc1ccc(OC)cc1`, the composite z-score is -0.0324 in experiment [1]; -0.0773 in experiment [2]; -0.0611 in [3]; 0.552 in experiment [4]; 0.661 in experiment [5]; 0.639 in experiment [6]. Besides, the composite z-score in experiment [7] was 0.685; in experiment [9], 0.504; in [10] it was -0.0994; in experiment [11], 1.55; in [15], 2.38; in [17] it was 0.0408. For the same compound, the composite z-score in experiment [18] was found to be 0.634; in experiment [19] it was 0.991; in experiment [20], 0.101. In addition, the z-score is -0.46 (inactive) in [8]; -0.663 (inactive) in [12]; -0.604 (inactive) in [13]; -0.0042 (inactive) in experiment [14]; 1.05 (inactive) in [16].
Consider `COCOc1ccc(Br)cc1C(=O)[C@@H]1O[C@H]1c1cccc(OC)c1`, for which the composite z-score in experiment [1] was -0.305; in [2] it was -0.0196; in experiment [3], -0.122; in [4], 0.204; in experiment [5], 0.333; in [6] it was -0.268. Also, the composite z-score was 0.287 in experiment [7]; -0.0156 in experiment [9]; -0.202 in experiment [10]; -0.0021 in experiment [11]; 0.497 in experiment [15]; -0.142 in experiment [17]. The composite z-score was 0.455 in [18], 0.257 in experiment [19] and -0.112 in [20]. For the same compound, the z-score was -0.0714 (inactive) in experiment [8]; -1.33 (inactive) in experiment [12]; -6.67 (inactive) in experiment [13]; -0.822 (inactive) in [14]; 1.58 (inactive) in experiment [16].
Take `CCc1cc2c(nc1CC)CCN(CCC(C)=NO[C@@H](C)c1cn([C@H](CO)Cc3ccccc3)nn1)C2`: the composite z-score in experiment [1] was -0.0739; in experiment [2], 0.39; in [3], -0.123; in [4] it was 0.112; in experiment [5], -0.0274; in [6], 0.373. Further, the composite z-score in [7] was -0.0269; in experiment [9], 0.283; in experiment [10] it was 0.115; in [11] it was -0.329; in experiment [15], 0.559; in experiment [17], 0.0336. Further, the composite z-score in experiment [18] was 0.42; in experiment [19], 0.438; in experiment [20], -0.0679. Further, the z-score was 0.704 (inactive) in experiment [8]; 0.687 (inactive) in experiment [12]; 0.22 (inactive) in [13]; -0.215 (inactive) in experiment [14]; -0.189 (inactive) in experiment [16].
For `C[C@H]1CC[C@H]2C(=O)O[C@H](COc3ccc(C(C)(C)C)cc3)CN2[C@@H]1c1ccc(Br)cc1`, the composite z-score in experiment [1] was -0.135; in experiment [2], 0.169; in [3] it was -0.053; in experiment [4], -0.0634; in [5], -0.0332; in experiment [6] it was 0.724. Moreover, the composite z-score in experiment [7] was -0.536; in experiment [9] it was 0.125; in experiment [10] it was -0.371; in experiment [11], 0.27; in [15], 0.55; in experiment [17] it was 0.0056. Besides, the composite z-score in experiment [18] was -0.0084; in experiment [19], -0.164; in experiment [20] it was -0.143. Further, the z-score in [8] is -0.0935 (inactive); in [12], -0.364 (inactive); in [13] it was -0.725 (inactive); in experiment [14] it was 0.474 (inactive); in experiment [16], -0.535 (inactive).

The values are drawn from PubChem BioAssay.
